Screening results: PubChem BioAssay, National Center for Advancing Translational Sciences (NCATS)
Shown are actives, neighbours in structure and some others; about 6.1% of the full set was active somewhere.
DRD3 agonist = qHTS of D3 Dopamine Receptor Agonist: qHTS; D3R DiscoveRx beta-arrestin cells, luminescence, 90 min; max activation, %; 0.58% of 410,000 active; D(3) dopamine receptor (Homo sapiens), P35462; in the data active = max activation above about 30%
Target sequence (P35462 whole entry, looked up): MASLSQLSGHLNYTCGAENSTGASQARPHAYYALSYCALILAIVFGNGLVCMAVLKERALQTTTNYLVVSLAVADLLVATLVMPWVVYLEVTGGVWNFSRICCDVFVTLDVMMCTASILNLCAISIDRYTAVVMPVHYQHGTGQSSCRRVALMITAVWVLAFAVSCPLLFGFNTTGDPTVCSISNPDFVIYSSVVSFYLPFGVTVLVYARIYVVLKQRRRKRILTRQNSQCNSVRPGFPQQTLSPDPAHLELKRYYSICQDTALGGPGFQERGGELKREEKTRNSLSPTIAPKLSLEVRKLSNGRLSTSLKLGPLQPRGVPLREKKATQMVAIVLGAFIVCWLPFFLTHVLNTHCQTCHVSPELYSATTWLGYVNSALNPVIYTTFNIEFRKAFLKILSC
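Agonist-mode cell screen: cells plated at 1500/well and incubated overnight at 37 °C, then exposed to library compounds for 90 min at 37 °C. Detection reagent was added for 30–60 min at room temperature, and luminescence was read.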
D1 PAM = Potentiators of Human D1 Dopamine Receptor: qHTS; D(1A) dopamine receptor (Homo sapiens), P21728; HEK293 TREx D1 cells, calcium flux, dopamine EC20 potentiation; potentiation, % at 10 µM; 0.036% of 360,000 active; in the data active = potentiation above about 30%
D1 antagonist = Antagonist of Human D 1 Dopamine Receptor: qHTS. D(1A) dopamine receptor (Homo sapiens), P21728. 3.2% of 360,000 active. HEK293 TREx D1 cells, calcium flux, dopamine EC80; active compounds read low. activity change, negative = inhibition, % at 10 µM; in the data active = activity change below about -30%
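Inducible Hek293 Trex D1 cells (tetracycline, overnight, 30 C). Calcium dye 30–90 min RT. Antagonist mode: EC80 dopamine added after 180 s compound read.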
D3 antag = qHTS of D3 Dopamine Receptor Antagonist: qHTS; max response, negative = inhibition, %; D(3) dopamine receptor (Homo sapiens), P35462; AID 652054, 2013; 2.5% of 360,000 active; D3R cells, DiscoveRx beta-arrestin luminescence, antagonist mode; active compounds read low; in the data active = max response below about -50%; inconclusive = no clear call, values can overlap the other calls
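Cells plated overnight at 1500 cells/well, then exposed to library compounds with dopamine controls for 90 minutes at 37 degrees C. DiscoveRx reagent added for 30–60 minutes at room temperature; luminescence read, quantitative HTS format.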
D1 ag = Allosteric Agonists of the Human D1 Dopamine Receptor: qHTS; HEK293 T-REx D1 cells, calcium flux, agonist mode; activation, % at 2 µM; D(1A) dopamine receptor (Homo sapiens), P21728; 1% of 360,000 active; in the data active = activation above about 30%
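Inducible HEK293 T-REx D1 cells, force-coupled to calcium signalling, were plated at 4000 cells/well with tetracycline and held overnight at 30 C. After no-wash calcium dye loading, compound-evoked calcium rise over 180 s flagged agonists.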
ERG-DNA inh = qHTS for Small Molecule Inhibitors of the ERG Ets/DNA interaction | fluorescence polarization, His-ERG Ets domain / labelled DNA | Potency, µM (highest dose often 76.9 µM), usual class: inhibitors | 0.028% of 370,000 active; active = well fitted inhibition curve with a large enough effect in the polarisation, with a control signal flat; inconclusive = small, poorly fitted or top-dose-only effect, or effect the other way, or a change in a side signal; inactive = no such curve, though single readings can be large or run the other way; the % refers to the polarisation;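 also: polarization taken with two DNA probes labelled with fluorescein and Texas red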
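His-tagged ERG Ets domain (1 uM in the protein solution; 300mM KCl, 50mM Tris-HCl, 1mM EDTA, 1mM DTT, pH 7.5) received compound, then a probe mix of 5 nM fluorescein-DNA and 100nM Texas-615-DNA. Fluorescence polarization was read for both dyes.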
Each line names hits and unclear results; the compound was inactive in the other large screens; ! = repeats disagree.

CC(C)Oc1ccc(C2CNC(=O)C2)cc1 (stereo not given)	none (no result: D1 PAM)
CCOC(=O)c1ccc(CN(Cc2ccc(C)cc2)S(=O)(=O)c2ccc(NC(C)=O)cc2)cc1	none (no result: D3 antag)
CC(C)CC1(C)N=C(c2ccccc2)C(=S)N1 (stereo not given)	D1 antagonist -40.1
O=C(OCC(=O)N1CCCC1)c1ccc(Cl)c([N+](=O)[O-])c1	none
CSc1ccc(/C=N/NC(=O)CN2CCN(Cc3ccc(Cl)cc3)CC2)cc1	D3 antag inconclusive, D1 ag 38.4
CC1(C)NC(=O)N(CCOc2ccc([N+](=O)[O-])cc2)C1=O	none (no result: D1 antagonist)
OCCC1CN(Cc2cc(F)ccc2F)CCN1CCCc1ccccc1 (stereo not given)	D3 antag -86
O=C1Nc2ccccc2N(O)N1c1ccc(S(=O)(=O)N2CCCCCC2)cc1	none
Cc1ccc(-c2c(C(=O)N/N=C/c3ccc(OC(C)C)cc3)nnn2-c2nonc2N)cc1	D1 ag 55
Cc1ccc(Cl)cc1N1CCN(S(=O)(=O)c2cn(C)cn2)CC1	D1 antagonist -34.6
CCN1CCN(c2ccc(S(=O)(=O)N3CCCCC3)cc2NC(=O)Cc2ccccc2)CC1	none
[O-][N+]1=C2CCC/C(=N\O)C2=NC12CCCCC2	none (no result: ERG-DNA inh)
S=c1[nH]cc(Cc2ccccc2)s1	none
CNS(=O)(=O)c1cccc(C(=O)OCC(=O)/C=C2/N(C)c3ccccc3C2(C)C)c1	D1 antagonist -42.9
Oc1[nH]c2ccccc2c1C=NCC1CCCO1 (stereo not given)	none
COc1cccc(NC(=O)CSc2nnc(-c3cccs3)o2)c1	none (no result: D3 antag)
COCCCNCCOCCSc1ccc(Cl)cc1	D3 antag -68
O=C(NNC(=O)c1cccs1)c1ccc([N+](=O)[O-])cc1	none
O=C(OC1CCN(c2ncc(C(F)(F)F)cc2Cl)CC1)c1ccc(Cl)cc1	none
c1ccc2sc(Cc3nnc4n3CCCCC4)nc2c1	none (no result: ERG-DNA inh)
COc1cc(/C=N/NC(=O)c2cc(-c3ccccc3Cl)nc3ccccc23)cc(OC)c1O	none (no result: D1 PAM, D1 antagonist, D1 ag)
CCn1cc(C(=O)O)c(=O)c2cc(F)c(N/N=C/c3ccccc3)cc21	none
CCOC(=O)c1ccc(NC(=O)c2nc(S(=O)(=O)Cc3ccccc3)ncc2Cl)cc1	D1 antagonist -45, D3 antag inconclusive
CCOc1ccc(C(=O)CCC(=O)Nc2ccccc2C)cc1	none
CCOc1ccc(CCNC(=O)c2cn(-c3ccc(OC)cc3)c(=O)c3ccccc23)cc1OCC	none (no result: D3 antag)
CCCn1c(CNC(=O)c2ccccc2)nc2ccccc21	D3 antag -79
O=C(NCc1ccc(F)cc1)c1cc(C2CCCCN2S(=O)(=O)c2ccccc2)on1 (stereo not given)	none (no result: D1 PAM, D1 antagonist, D1 ag, ERG-DNA inh)
COc1cc(NC(C)CCCN)c2ncccc2c1Oc1ccccc1 (stereo not given)	D3 antag -56
C[C@H](CO)N1C[C@H](C)[C@@H](CN(C)CC2CCOCC2)Oc2cc(C#Cc3ccccc3F)ccc2S1(=O)=O	none (no result: D1 PAM, D1 antagonist, D1 ag, ERG-DNA inh)
COCCNC(=O)C1(C)CCN(Cc2csc(-c3ccc(Cl)cc3)n2)C1 (stereo not given)	D3 antag -103 (no result: D1 PAM, D1 antagonist, D1 ag, ERG-DNA inh)
COc1ccc(/C=N/NC(=O)c2ccccc2O)cc1CN1CCOCC1	D1 antagonist -33
Cc1ccccc1OCCSc1nc2ccc(NC(=O)c3ccccc3)cc2s1	D1 antagonist -32.9 (no result: D3 antag)
